High-throughput results (PubChem)
BAZ2B block: qHTS Assay for Inhibitors of BAZ2B; 360,000 tested, 4.4% active; AID 504333, 2011; Potency, µM (series often up to 114 µM), inactives show top-dose activity change, negative = inhibition, hits mostly inhibitors; AlphaScreen BAZ2B-H3K14Ac peptide displacement; Bromodomain adjacent to zinc finger domain protein 2B (Homo sapiens), Q9UIF8; further: on the % scale 0 is the no-effect control and ±100 the full control effect; nearly all actives have a fitted effect of over 60% in size
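Protein-peptide AlphaScreen: BAZ2B 50 nM, b-H3K14Ac 50 nM, 1x PBS pH 7.4 + 0.01% Tween-20. Preincubation 30 min RT; cpd 30 min RT (top 110 uM); beads 20 min RT, light-protected.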
HP1b binding inh: HTS for Inhibitors of HP1-beta Chromodomain Interactions with Methylated Histone Tails. AID 540317, 2011. Chromobox protein homolog 1 (Homo sapiens), P83916. AlphaScreen HP1-beta / biotin-H3K9me3 peptide binding. 390,000 tested, 0.56% active. Potency, µM (titrated, usually from 114 µM), for the others: at the top dose activity change, negative = inhibition, most hits filed as inhibitors; further: nearly all actives have a fitted effect of over 70% in size
Target sequence (P83916 whole entry, looked up): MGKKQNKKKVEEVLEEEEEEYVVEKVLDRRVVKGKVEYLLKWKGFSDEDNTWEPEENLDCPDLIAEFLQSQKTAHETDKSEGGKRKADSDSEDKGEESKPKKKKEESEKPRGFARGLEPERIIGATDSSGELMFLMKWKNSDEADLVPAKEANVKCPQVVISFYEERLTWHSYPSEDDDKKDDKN
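AlphaScreen: HP1-beta (50 nM) preformed 30 min with biotin-H3(1-18)K9me3 peptide (50 nM) in PBS pH 7.4, 0.01% Tween-20. Compound added for 30 min at RT, then streptavidin donor/nickel chelate acceptor beads (10 ug/mL) for 30 min.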
JMJD2A Tudor: qHTS Assay for Inhibitors of JMJD2A-Tudor Domain. Lysine-specific demethylase 4A (Homo sapiens), O75164. AlphaScreen JMJD2A-Tudor / H3K4me3 peptide binding. Potency, µM (doses to about 114 µM), for inactives: at the top dose activity change, negative = inhibition, actives largely listed as inhibitors. 390,000 tested, 4.4% active. AID 504339, 2011; further: on the % scale 0 is the no-effect control and ±100 the full control effect; nearly all actives have a fitted effect of over 50% in size
G9a block: qHTS Assay for Inhibitors of Histone Lysine Methyltransferase G9a. Histone-lysine N-methyltransferase EHMT2 (Homo sapiens), Q96KQ7. G9a H3K9 monomethylation, AlphaScreen, 2 h. Potency, µM (series often up to 102 µM), for the others: at the highest dose activity, negative = inhibition, usual class: inhibitors. 350,000 tested, 8.8% active; further: on the % scale 0 is the no-effect control and ±100 the full control effect; nearly all actives have a fitted effect of over 75% in size
Target sequence (Q96KQ7 913-1193 limits assumed): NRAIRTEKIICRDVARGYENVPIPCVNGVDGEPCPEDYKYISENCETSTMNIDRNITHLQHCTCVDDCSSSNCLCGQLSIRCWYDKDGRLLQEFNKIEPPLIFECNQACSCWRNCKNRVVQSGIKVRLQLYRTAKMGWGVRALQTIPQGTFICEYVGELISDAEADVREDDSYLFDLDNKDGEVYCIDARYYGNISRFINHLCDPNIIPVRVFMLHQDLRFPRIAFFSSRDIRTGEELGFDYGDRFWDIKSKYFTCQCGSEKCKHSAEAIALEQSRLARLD
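Readings reflect AlphaScreen signal from monomethyl-H3K9 antibody detection. HMT at 20 nM; substrate b-H3K9 500 nM; cofactor SAM 20 uM; 2 h RT reaction; compounds tested as titrations in qHTS with 15 min preincubation.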
TDP1 inh: qHTS Assay for Inhibitors of Tyrosyl-DNA Phosphodiesterase (TDP1) | 350,000 tested, 0.28% active | recombinant TDP1, AlphaScreen DNA substrate cleavage | Tyrosyl-DNA phosphodiesterase 1 (Homo sapiens), Q9NUW8 | Potency, µM (highest dose often 130 µM), for the others: top-dose activity change, negative = inhibition, most hits filed as inhibitors | AID 485290, 2010; further: on the % scale 0 is the no-effect control and ±100 the full control effect; nearly all actives have a fitted effect of over 40% in size
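E. coli-derived human Tdp1, 1 nM final. Cpd preinc 15 min RT; substrate 15 nM final, 5 min RT; AS bead mix 10 ug/ml final, 10 min RT. Signal loss = tyrosine-FITC cleavage. No-enzyme wells = max signal.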
Sfp PPTase inh: qHTS Assay for Inhibitors of Bacillus subtilis Sfp phosphopantetheinyl transferase (PPTase). Potency, µM, without a hit: largest response in the series, negative = inhibition, most hits filed as inhibitors. 310,000 tested, 3.5% active. 4'-phosphopantetheinyl transferase ffp (Bacillus subtilis), Q9F4F7. AID 1490, 2009. Biochemical Sfp PPTase activity, qHTS;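 further: the enzyme is Sfp with the accession as filed and its product quenches rhodamine fluorescence; 0% = enzyme reaction without inhibitor and -100% = no enzyme wells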
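Sfp 15 nM + cpd, 15 min RT; start w/ rhodamine-CoA 5 uM, BHQ-2-YbbR 12.5 uM (final); 50 mM Hepes pH 7.6, 10 mM MgCl2, 0.01% NP-40, 0.01% BSA; read 525/598 nm at 0 and 30 min.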
* hit, by the source's call; ? = inconclusive; nt = no result shown; ! = a repeat was not active; [ ] = remark or other dose. This is a sample that favours compounds with a hit; in the whole collection about 12% have one here. The call rests on the fitted dose curve; in most records, active means well fitted curve in the direction sought with a large enough effect; inconclusive means small, poorly fitted or top-dose-only effect, or another doubt; inactive means no such curve, though single readings can be large; an effect the other way counts as inactive or inconclusive. Potency means the concentration at half of the fitted maximal effect.

SMILES	BAZ2B block	HP1b binding inh	JMJD2A Tudor	G9a block	TDP1 inh	Sfp PPTase inh
Oc1[nH]c2ccccc2c1N=Nc1nncc2ccccc12	?	?	-9%[11.4 µM]	13µM*	3%	-25%
O=C(O)c1cnccn1	45µM*	?	25µM*	8.9µM*	-6%	?
O=[N+]([O-])c1cc([N+](=O)[O-])c(Oc2cccc3ccccc23)cc1NN1CCCCC1	nt	-16%	?	nt	nt	nt
CCS(=O)(=O)N1Cc2ccccc2CC1C(=O)N1CCN(c2ccccc2)CC1 (stereo not drawn)	50µM*	?	25µM*	2%[2.33 µM]	nt	-4%
Cc1ccc(S(=O)(=O)O/N=C2/CCCc3occc32)cc1	-37%	6%	?	50µM*	-10%	9%
CCN(CC)S(=O)(=O)c1ccc(NC2c3ccccc3C(=O)N2Cc2ccco2)cc1 (stereo not drawn)	-25%	-5%	-22%	?	5%	-18%
Cc1ccc(C(=O)/C=C/NNC(=O)c2ccccc2O)cc1	50µM*	18%	?	10%[59 µM]	nt	13%
Cc1ccc(C)c(N2CCN(C(=O)c3cc4sccc4n3C)CC2)c1	?	-14%	?	?	6%	-18%
O=C(NCc1ccco1)C1CCCN(S(=O)(=O)c2ccc(-n3cnnn3)cc2)C1 (stereo not drawn)	?	18%	-33%	56µM*	-1%	40µM*
O=C(OCc1c(-c2ccccc2)ncc2ccccc12)c1ccco1	nt	31%	-9%	nt	0%	nt
C[C@H](NC(=O)N1CCc2nc(COc3ccccc3)c3c(c2C1)CO[C@@H](C)C3)c1ccccc1	nt	nt	nt	nt	12%[12.3 µM]	-10%
Cc1ccn2c(Nc3ccc4c(c3)OCCO4)c(-c3cccs3)nc2c1	25µM*	?	?	14µM*	8%	nt
COc1ccc(CNc2ncc(-c3cccc([N+](=O)[O-])c3)n2C)c(OC)c1OC	50µM*	?	25µM*	32µM*	nt	-13%
COC(=O)c1sc(-c2ccc(C(C)(C)C)cc2)cc1NC(=O)CCC(=O)O	-28%	58%	-16%	71µM*	3%	-8%
COC(=O)c1cc2sc(C)cc2n1Cc1ccc(F)cc1Cl	64%	100%	72%	72%[59 µM]	-4%	nt
O=C(O)c1cccc(-c2ccc(/C=C3/SC(=Nc4ccccc4)N(Cc4cccnc4)C3=O)o2)c1	50µM*	?	45µM*	32µM*	nt	50µM*
CN(C)S(=O)(=O)Oc1ccsc1C(=O)Nc1ccc(Cl)c(Cl)c1	10%	73%	37%[57.1 µM]	?	0%	-2%
CCOc1ccccc1NC(=S)N1CCC(c2nc3ccccc3o2)CC1	-9%	15%	-27%	-5%[59 µM]	3%	-3%
CC1CCCCN1C(=O)c1cc(S(=O)(=O)N2CCCCC2)c[nH]1 (stereo not drawn)	1%	13%	-7%	nt	nt	1%
Cc1c(C(=O)N2CCN(c3ccccc3)CC2)sc2nc3n(c(=O)c12)CCC3	-12%	11%	-16%	19%	2%	0%
Cc1cccc(NC(=S)N/N=C2\CC(C)(C)Oc3ccc(O)cc32)c1	-12%	-2%	?	19%[59 µM]	6%	13%
Cc1cccc(-c2nc3ccccc3c(=O)n2NC(=O)/C=C/c2ccc([N+](=O)[O-])cc2)c1	-37%	-14%	?	?	-1%	-16%
CC1CCN(CCCCOc2ccc(Br)cc2)CC1	-36%	-46%	5µM*	?	nt	-18%
COc1ccc(/C=C/C(=O)NCC(c2ccc(F)cc2)N2CCOCC2)cc1OC (stereo not drawn)	-2%	51%	-5%[11.4 µM]	79µM*	1%	3%
CCN(Cc1ccccc1)S(=O)(=O)c1ccc(C(=O)N(CCCN(C)C)c2nc3cc(OC)ccc3s2)cc1	?	-11%	?	45µM*	-1%[0.505 µM]	nt
SMILES	BAZ2B block	HP1b binding inh	JMJD2A Tudor	G9a block	TDP1 inh	Sfp PPTase inh
CCOc1ccc(CNC(=O)c2ccc(-c3nc(CSc4ccc(C)cc4)c(C)o3)cc2)cc1	-3%	24%	1%	?	-3%	nt
Fc1ccc(NC(=S)Nc2ccc3nccnc3c2)cc1	-17%	35%	-16%	40µM*	7%	?
O=C(NCCOc1cccc(Cl)c1Cl)c1cc(-n2cnnc2)ccc1Cl	12%	29%	-17%	20%[2.33 µM]	3%	12%
O=C(COc1ccc(Cl)cc1Cl)NC(=S)Nc1ccccc1C(=O)O	?	nt	nt	nt	4%	-18%
COC(=O)C1=C(C)N(Cc2ccccc2)C(=NCc2ccc3c(c2)OCO3)N[C@H]1c1ccccc1	8%	14%	-29%	nt	1%	6%
Cc1ccc(C2=Nc3ccccc3N(CC(=O)Nc3cccc(F)c3)C(=O)C2)cc1C	7%	70%	?	-5%[59 µM]	11%	nt
O=C(c1ccccc1)c1ccc(OCCCN2CCCC2)cc1	?	?	10µM*	2.5µM*	-12%	-37%
O=C(CN1c2cccc3cccc(c23)S1(=O)=O)Nc1ccc(S(=O)(=O)N2CCOCC2)cc1	-39%	2%	-25%	7.9µM*	-6%	?
COc1ccc(C(=O)Nc2nnc(Cc3cccs3)s2)cc1OC	-2%	31%	-35%	27%[0.501 µM]	5%	3%
CN(Cc1ccc(OCC(O)CN2CCCCC2)cc1)Cc1ccnc2ccccc12 (stereo not drawn)	-27%	-1%	-31%	50µM*	nt	-5%
COc1cc(NC(=O)CN2C(=O)C(c3ccc(C)cc3)=NC23CCCCCC3)cc(OC)c1	-1%	25%	-4%	5%[59 µM]	3%	nt
C1COC1	nt	nt	nt	nt	5%	nt
Cc1ccc(-c2nc3ccc(Cl)cn3c2Nc2ccccc2)o1	nt	43%	-13%	nt	1%	nt
CC(C)NC(=O)Cn1cc(C(=O)C(=O)N2CCOCC2)c2ccccc21	-2%	27%	1%	35%	0%	13%
CCCC(=O)N(Cc1cc(=O)[nH]c2ccccc12)c1ccccc1C	0%	1%	?	35µM*	nt	-13%
CN1CC[n+]2cnc3ccccc3c21	-14%	16%	-5%	2.5µM*	7%	?
